The record followed here is PubChem BioAssay (NCI).

The panel holds about 83,000 compounds, 20% with a hit somewhere; the sample as a whole holds those more often.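 Results are percent growth after 48 hours of single-concentration exposure. 100 means growth as in untreated cells, lower positive values show inhibition; negative values down to -100 show cell death.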 Values without a mark were called inactive. Activity calls are given as the source filed them. How the source made its calls: active means growth percent below 10; inactive means the rest.

Test systems include NCI-H23 lung; NCI-H226 lung; NCI-H322M lung; HOP-62 NSCLC; NCI-H460 lung; HOP-92 NSCLC; NCI-H522 lung; A549/ATCC NSCLC; 786-0 renal; COLO 205 colon; DU-145 prostate; K-562 leukemia; MALME-3M melanoma; MDA-MB-231 breast; RXF 393 renal; SF-268 CNS; SF-295 CNS; SF-539 CNS; UACC-257 melanoma; M14 melanoma.
Experiment in all cases: NCI-60 one-dose screen, 48 h (100 = growth as untreated, 0 = no growth, -100 = all killed)
What all share (conditions): 10 µM unless noted

As to `Cc1ccc(F)c(NC(=O)Nc2ccc(-c3cccc4[nH]nc(N)c34)cc2)c1`, the growth in the assay on NCI-H23 lung is 9.14% (active); with NCI-H226 lung, 57.6%; in the assay with NCI-H322M lung it was 21.5%; in the assay on HOP-62 NSCLC, -7.49% (active); with NCI-H460 lung it was 10.2%; in the assay with HOP-92 NSCLC, 63.8%. The growth with NCI-H522 lung is -23.3% (active); in the assay on A549/ATCC NSCLC it was -50.5% (active); in the assay with 786-0 renal it was 36.4%; with COLO 205 colon, -48.7% (active); in the assay on DU-145 prostate, 27.5%; in the assay on K-562 leukemia, 7.81% (active). Also, the growth was -4.64% (active) in the assay with MALME-3M melanoma; 9.7% (active) in the assay with MDA-MB-231 breast; -20.1% (active) with RXF 393 renal; 30% in the assay with SF-268 CNS; 42.8% with SF-295 CNS; 3.67% (active) in the assay with SF-539 CNS. Also, the results for the growth with UACC-257 melanoma and in the assay with M14 melanoma were 16% and 28.3%, respectively.

As to `CC(C)(O)CC(=O)NCCn1ccc2ncnc(Nc3ccc(Oc4cccc(C(F)(F)F)c4)c(Cl)c3)c21`, the growth in the assay with NCI-H23 lung was 20%; in the assay with NCI-H226 lung, 26.1%; with NCI-H322M lung it was -2.67% (active); in the assay on HOP-62 NSCLC, -12.2% (active); in the assay with NCI-H460 lung, 11.1%; in the assay with HOP-92 NSCLC, -23.1% (active). Besides, the growth with NCI-H522 lung is -20.4% (active); with A549/ATCC NSCLC, 1.14% (active); in the assay with 786-0 renal, 22.6%; with COLO 205 colon it was -67.4% (active); in the assay with DU-145 prostate, 27.4%; in the assay on K-562 leukemia, 4.49% (active). Further, the growth was -8.01% (active) in the assay on MALME-3M melanoma; 11.9% in the assay on MDA-MB-231 breast; 3.66% (active) in the assay with RXF 393 renal; 29.3% with SF-268 CNS; 31% in the assay on SF-295 CNS; 8.28% (active) in the assay with SF-539 CNS. In addition, the growth in the assay with UACC-257 melanoma is -26.8% (active); with M14 melanoma it was -1.37% (active).

Regarding `COc1cc2c(Oc3ccc4[nH]c(C)cc4c3F)ncnc2cc1OCCCN1CCCC1`, the growth is 84% in the assay on NCI-H23 lung; 57.3% with NCI-H226 lung; 93% in the assay on NCI-H322M lung; 79.8% in the assay on HOP-62 NSCLC; 96.7% in the assay on NCI-H460 lung; 95.9% with HOP-92 NSCLC. Also, the growth is 88.3% with NCI-H522 lung; 84.5% in the assay on A549/ATCC NSCLC; 84.6% in the assay with 786-0 renal; 88.9% in the assay with COLO 205 colon; 96.8% with DU-145 prostate; 71.2% in the assay on K-562 leukemia. Also, the growth in the assay on MALME-3M melanoma is 101%; in the assay with MDA-MB-231 breast it was 104%; in the assay with RXF 393 renal, 74.7%; in the assay on SF-268 CNS, 72.2%; with SF-295 CNS, 97.7%; in the assay with SF-539 CNS, 45.2%. The results for the growth with UACC-257 melanoma and in the assay with M14 melanoma were 98.8% and 92.8%, respectively.

Take `Cn1nccc1Nc1nccc(-c2ccn([C@H](CO)c3ccc(Cl)c(F)c3)c(=O)c2)n1`: the growth in the assay on NCI-H23 lung was 68.5%; in the assay with NCI-H226 lung, 110%; in the assay on NCI-H322M lung, 61%; in the assay on HOP-62 NSCLC, 78.8%; in the assay with NCI-H460 lung, 99.5%; in the assay on HOP-92 NSCLC it was 103%. Further, the growth with NCI-H522 lung was 71.2%; in the assay on A549/ATCC NSCLC, 72.3%; in the assay on 786-0 renal, 93%; with COLO 205 colon, 14.4%; with DU-145 prostate, 93.5%; in the assay on K-562 leukemia, 84.2%. Moreover, the growth in the assay with MALME-3M melanoma was 0.796% (active); in the assay with MDA-MB-231 breast, 90.8%; in the assay on RXF 393 renal, 108%; in the assay with SF-268 CNS, 96.4%; in the assay with SF-295 CNS, 98.3%; with SF-539 CNS, 104%. Further, the growth in the assay with UACC-257 melanoma was 1.1% (active); in the assay with M14 melanoma, 24.3%.

For `NC(=O)Nc1cc(-c2cccc(F)c2)sc1C(=O)N[C@H]1CCCNC1`, the growth in the assay with NCI-H23 lung is -15.3% (active); in the assay with NCI-H226 lung, 6.7% (active); in the assay on NCI-H322M lung, -17.8% (active); with HOP-62 NSCLC, -39.2% (active); with NCI-H460 lung it was -21.6% (active); in the assay on HOP-92 NSCLC, -69.2% (active). Moreover, the growth in the assay with NCI-H522 lung was -19.2% (active); with A549/ATCC NSCLC, -35.4% (active); in the assay on 786-0 renal, -82.8% (active); in the assay on COLO 205 colon, -65.3% (active); in the assay with DU-145 prostate, -8.14% (active); in the assay with K-562 leukemia, 2.46% (active). The growth in the assay on MALME-3M melanoma is 0.0893% (active); in the assay with MDA-MB-231 breast it was -8.48% (active); with RXF 393 renal, -89.1% (active); in the assay with SF-268 CNS it was -9.94% (active); in the assay on SF-295 CNS, 3.74% (active); in the assay with SF-539 CNS, -77.5% (active). For the same molecule, the growth was 5.95% (active) in the assay on UACC-257 melanoma and -13.8% (active) in the assay with M14 melanoma.

As to `Cc1ccc(C(=O)Nc2ccc(CN3CCN(C)CC3)c(C(F)(F)F)c2)cc1C#Cc1cnc2cccnn12`, the growth is -84.8% (active) in the assay with NCI-H23 lung; -96.8% (active) with NCI-H226 lung; -98.8% (active) with NCI-H322M lung; -93.6% (active) in the assay with HOP-62 NSCLC; -83.3% (active) in the assay on NCI-H460 lung; -74.1% (active) in the assay with HOP-92 NSCLC. The growth with NCI-H522 lung was -86.6% (active); in the assay with A549/ATCC NSCLC, -95.1% (active); with 786-0 renal, -91% (active); in the assay on COLO 205 colon, -88.2% (active); with DU-145 prostate, -99.7% (active); with K-562 leukemia, -64.9% (active). The growth is -85.5% (active) in the assay on MALME-3M melanoma; -85% (active) in the assay on MDA-MB-231 breast; -95.1% (active) in the assay on RXF 393 renal; -96.4% (active) with SF-268 CNS; -95.7% (active) with SF-295 CNS; -97.2% (active) in the assay with SF-539 CNS. For the same molecule, the growth was -88.3% (active) in the assay on UACC-257 melanoma and -88.8% (active) in the assay on M14 melanoma.

On to `CCCCn1c(C)nc2cc(Nc3nc(N4CCCCC4)nc4nc[nH]c34)ccc21`, for which the growth is 51.4% with NCI-H23 lung; 44.4% with NCI-H226 lung; 81.8% in the assay with NCI-H322M lung; 62.1% with HOP-62 NSCLC; 65.5% in the assay on NCI-H460 lung; -9.51% (active) in the assay on HOP-92 NSCLC. The growth was 52.6% with NCI-H522 lung; 48.4% with A549/ATCC NSCLC; 49.1% in the assay with 786-0 renal; 28.9% in the assay with COLO 205 colon; 60.2% with DU-145 prostate; 28.7% with K-562 leukemia. Moreover, the growth is 61.5% with MALME-3M melanoma; 39.2% in the assay with MDA-MB-231 breast; 22.1% in the assay on RXF 393 renal; 60.4% in the assay with SF-268 CNS; 47.1% in the assay with SF-295 CNS; 71.2% in the assay on SF-539 CNS. The growth with UACC-257 melanoma is 62.1%; in the assay on M14 melanoma, 32.8%.

`CCOc1cccc(/C=N/NC(=O)c2ccccc2Nc2ccnc(C(F)(F)F)c2)c1O`: the growth was 21.6% in the assay with NCI-H23 lung; -15.2% (active) with NCI-H226 lung; 22.2% with NCI-H322M lung; -7.4% (active) in the assay with HOP-62 NSCLC; -8.7% (active) with NCI-H460 lung; 25.2% in the assay on HOP-92 NSCLC. For the same molecule, the growth in the assay with NCI-H522 lung is 16.6%; with A549/ATCC NSCLC, 15%; with 786-0 renal, 3.64% (active); with COLO 205 colon, 9.3% (active); in the assay with DU-145 prostate, 26.2%; in the assay with K-562 leukemia it was 15.5%. Besides, the growth with MALME-3M melanoma is 18.1%; with MDA-MB-231 breast, 47%; in the assay with RXF 393 renal, 23.9%; in the assay with SF-268 CNS, 13%; in the assay with SF-295 CNS, 17.7%; in the assay on SF-539 CNS, 0.222% (active). The growth in the assay with UACC-257 melanoma is 10.2%; in the assay on M14 melanoma, -29.2% (active).
